G9a block = G9a (human) methyltransferase inhibition; Potency, µM (doses to about 102 µM), for the others: top-dose activity, negative = inhibition, hits mostly inhibitors; AID 504332; G9a H3K9 monomethylation, AlphaScreen, 2 h; actives 8.8% (n = 350,000); note: potency is the fitted concentration of half-maximal effect; % is set by controls: 0 for no effect and ±100 for the full control effect; nearly all actives have a fitted effect of over 75% in size
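Methyltransferase reactions run at room temperature for 2 h (20 nM enzyme, 500 nM biotin-H3K9 peptide, 20 uM SAM) after a 15 min compound preincubation; product detected by AlphaScreen beads and anti-H3K9me1 antibody.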
BAZ2B inh = BAZ2B (human) inhibition; Q9UIF8; AlphaScreen BAZ2B-H3K14Ac peptide displacement; Potency, µM (highest dose often 114 µM), inactives show at the highest dose activity change, negative = inhibition, hits mostly inhibitors; actives 4.4% (n = 360,000); AID 504333; note: potency is the fitted concentration of half-maximal effect; % is set by controls: 0 for no effect and ±100 for the full control effect; nearly all actives have a fitted effect of over 60% in size
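Compounds, titrated to a top concentration of 110 uM, were incubated 30 min at room temperature with preformed BAZ2B/acetyl-K14 H3 peptide complex (50 nM each). Proximity signal was measured by AlphaScreen after 20 min with beads.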
JMJD2A Tudor inh = inhibitors of human JMJD2A Tudor domain; O75164; actives 4.4% (n = 390,000); Potency, µM (titrated, usually from 114 µM), for inactives: at the highest dose activity change, negative = inhibition, most hits filed as inhibitors; AID 504339; AlphaScreen JMJD2A-Tudor / H3K4me3 peptide binding; note: potency is the fitted concentration of half-maximal effect; % is set by controls: 0 for no effect and ±100 for the full control effect; nearly all actives have a fitted effect of over 50% in size
CtBP-E1A inh = CtBP/E1A binding inhibition; AlphaScreen GST-E1A/His-CtBP binding, 1536-well; hits give low values; AID 651724; actives 0.49% (n = 340,000); activity change, % (test concentration not listed); in the data active = activity change below about -65%; inconclusive = mostly about -30% to -63%; note: % is set by controls: 0 for no effect and ±100 for the full control effect
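Homogeneous bead-based format: GST-tagged E1A captured on glutathione donor beads, His-tagged CtBP on nickel acceptor beads; compounds precede bead addition by 2 h at 37 °C.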
HP1b binding inh = blocks HP1-beta chromodomain binding to methylated histone tails | P83916 | AlphaScreen HP1-beta / biotin-H3K9me3 peptide binding | Potency, µM (top dose mostly 114 µM), inactives show top-dose activity change, negative = inhibition, most hits filed as inhibitors | actives 0.56% (n = 390,000) | AID 540317; note: potency is the fitted concentration of half-maximal effect; nearly all actives have a fitted effect of over 70% in size
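AlphaScreen: HP1-beta (50 nM) preformed 30 min with biotin-H3(1-18)K9me3 peptide (50 nM) in PBS pH 7.4, 0.01% Tween-20. Compound added for 30 min at RT, then streptavidin donor/nickel chelate acceptor beads (10 ug/mL) for 30 min.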
Six1-Eya2 blk = inhibitors of human Six1/Eya2 interaction; AlphaScreen GST-Six1/His-Eya2 binding, biochemical; hits give low values; activity change, % (test concentration not listed); actives 0.56% (n = 360,000); Q15475+O00167; in the data active = activity change below about -65%; inconclusive = mostly about -30% to -63%; note: % is set by controls: 0 for no effect and ±100 for the full control effect
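Six1/Eya2 binding was read as AlphaScreen signal after compounds were pinned into GST-Six1 plus His-tagged Eya2 (5X stock 250/500 nM) in pH 8.0 Tris/NaCl/TCEP buffer, beads added, then incubated 1 h, 37 C, dark.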
Numbers without * were called inactive; u = inconclusive; x = no result shown; ! = repeats disagree; [ ] = remark or other dose. Shown are actives, neighbours in structure and some others; about 10% of the full set was active somewhere. Unless noted, calls come from the whole dose curve; as a rule, active = well fitted inhibition curve with a large enough effect; inconclusive = small, poorly fitted or top-dose-only effect; inactive = no such curve, though single readings can be large or run the other way.

SMILES	G9a block	BAZ2B inh	JMJD2A Tudor inh	CtBP-E1A inh	HP1b binding inh	Six1-Eya2 blk
O=C1CC2CCCN2C=C1I (centres undefined)	x	x	18µM*	3	23%	0
CCc1nnc(NC(=O)CSc2ccc(-c3ccccc3OC)nn2)s1	8%	-27%	3%	-4	26%	1
Cc1ccc(SCc2c(C(=O)N/N=C/c3ccoc3)nnn2-c2nonc2N)cc1	-1%	-36%	-26%	x	22%	-5
O=C(CCc1nc(-c2ccc(F)cc2)no1)NCc1ccccc1CN1CCOCC1	x	x	-10%	0	12%[57 µM]	2
CCC1(C(=O)OC)NC(c2ccco2)C2C(=O)N(c3ccc(F)cc3)C(=O)C21 (centres undefined)	45µM*	-22%	-19%	x	29%	6
O=C(NCCc1ccccc1)C1(c2ccccc2)CCCC1	29%[0.501 µM]	-37%	3%	1	40%	14
C/C(=N/OC(=O)c1ccc(C)cc1)c1ccc(N2C(=O)C3CCCCC3C2=O)cc1 (centres undefined)	-27%	10%	40µM*	6	-11%	3
Cc1ccc(Nc2c(-c3ccsc3)nc3cccc(C)n23)cc1	u	u	50µM*	x	u	x
CCOCCCn1c(=N)c(C(=O)NCc2ccco2)cc2c(=O)n3ccccc3nc21	-43%[59 µM]	-12%	-32%	x	4%	x
Cc1cc2c(NC(=O)Nc3ccc(F)cc3)cccc2nn1	50µM*	-18%	-1%	u	42%	u
CC/C(=N\O)c1ccc(O)c(OC)c1	1%[59 µM]	11%	-18%	0	11%	3
NC(C(=O)N[C@@H]1C(=O)N2C(C(=O)O)=C(Cl)CS[C@H]12)c1ccccc1 (some centres undefined)	2.4µM*!	x	x	x	x	x
O=C1C(=O)N(CCCN2CCOCC2)C(c2ccc(F)cc2)/C1=C(\O)c1ccc2c(c1)OCCO2 (centres undefined)	45µM*	-19%	-8%	1	49%	0
O=C1CSC(=S)N1/N=C/c1cccnc1	7.1µM*	-3%	-7%	-13	6%	-14
C[C@H]1CCCCO[C@H](CN(C)Cc2ccc(C(=O)O)cc2)[C@@H](C)CN([C@@H](C)CO)C(=O)c2cc(NS(=O)(=O)c3cn(C)cn3)ccc2O1	x	x	x	5	x	8
CC1CCC2(CC1)NC(=O)N(CC(=O)N1CCN(C(=O)c3ccco3)CC1)C2=O (centres undefined)	-6%[12.7 µM]	2%	-14%	2	34%	6
COc1cccc(C(=O)N(Cc2ccc(N(C)C)cc2)Cc2ccco2)c1	13µM*	22µM*	40µM*	x	u	x
COc1ccc(CN2CCNC(=O)C2CC(=O)N(C)Cc2nc(C)cs2)c(OC)c1 (centres undefined)	50µM*	-33%	-8%	0	9%	8
OC(C#CCN1CCCC1)(c1ccccc1)c1cccnc1 (centres undefined)	8.9µM*	79µM*	28µM*	u	4%	1
CCCCSc1nc2sc3c(c2c(=O)[nH]1)CCC3	-38%	3%	-17%	8	3%	3
CC(C)(C)c1ccc2c(c1)OC(C(=O)N/N=C\c1ccccn1)CO2 (centres undefined)	3%[59 µM]	2%	-10%	u	33%	-12
CCc1ccc(C(=O)c2cnc3ccc(OC)cc3c2N2CCN(CC)CC2)cc1	40µM*	50µM*	-30%	-6	19%	-14
CCn1c(CNC(=O)Cc2ccc(OC)cc2)n[nH]c1=S	u	-22%	u	6	48%	8
O=C(NC(=S)Nc1cccc([N+](=O)[O-])c1)c1ccccc1	-16%[59 µM]	-24%	-11%	x	17%	-2
CCC(=O)c1ccccc1OCCN1CCN(CC)CC1	14µM*	35µM*	14µM*	x	u	18
SMILES	G9a block	BAZ2B inh	JMJD2A Tudor inh	CtBP-E1A inh	HP1b binding inh	Six1-Eya2 blk
Cc1cccc(C)c1OCC(=O)N(Cc1ccc(Cl)cc1)CC1CCCO1 (centres undefined)	16%[59 µM]	42%	12%	x	54%	x
COc1ccc2[nH]cc(CCNC(=S)NCCc3ccccc3)c2c1	45µM*	28µM*	u	-24	-2%	-30
COc1ccc(NCc2cccn2-c2nnc(N3CCCCC3)s2)cc1OC	u	-29%[57.1 µM]	u	x	u	x
COc1ccc(CN2CCCC(C(=O)N3CCc4ccccc4C3)C2)cc1OC (centres undefined)	u	89µM*	22µM*	-10	-7%	0
Nc1cc2[nH]c(=O)c3ccccc3c2cc1[N+](=O)[O-]	x	x	-17%	-72*	8%	-72*
O=C(Nc1ccccc1N1CCCCC1)c1ccc(Cl)c([N+](=O)[O-])c1	35µM*	u	u	-3	-18%	-26
N#CCC(=O)Nc1ccc(C(=O)Nc2cccc(S(=O)(=O)N3CCCC3)c2)cc1	x	x	x	0	x	-10
O=C(c1ccccc1F)N1CCOCC1	-30%	2%	1%	x	44%	-5
CCOCc1nnc(NC(=O)c2cc(C(=O)OC)cc([N+](=O)[O-])c2)s1	50µM*	u	45µM*	0	3%	8
CCc1cc[n+](C(C(=S)Nc2cccc(C)c2)=C([O-])c2ccc(C)c([N+](=O)[O-])c2)cc1	x	x	u	0	u	-13
COc1ccc(C(=O)N2CCN(CCc3ccccn3)CC2)cc1	0%	u	-5%	-5	41%	3
Fc1ccccc1C1c2cccn2CCN1C(=S)Nc1ccc(Br)cc1 (centres undefined)	25µM*	-4%	-23%	-5	20%	-17
COc1ccc(/C=C2\CN(Cc3ccccc3)C/C(=C\c3ccc(OC)cc3OC)C2=O)c(OC)c1	14µM*	25µM*	u	-3	u	-15
CCCN1CNc2c(c(=O)[nH]c(=S)n2CCc2ccc(OC)cc2OC)C1	x	x	-9%	x	42%	x
CCN(CC)CCc1nc(-c2ccccc2)no1	13µM*!	-4%	40µM*	-17	13%	7
Cc1ncc(CO)c(/C=N/NC(=S)Nc2ccc(F)cc2)c1O	-152%[59 µM]	3.2µM*	40µM*	-86*	u	-90*
Cc1nn(C(=O)C2CC2)c(C)c1Sc1ccc(Cl)cc1	44%[59 µM]	87%	133%	38	154%	44
CCC1CN(C(=O)N2CCC(C(=O)NCCc3ccc(C)cc3)CC2)c2ccccc2O1 (centres undefined)	5%[59 µM]	-11%	-13%	x	12%	x
COc1ccc2[nH]c(C(=O)N3CCC(n4nccc4NC(=O)C4CC4)CC3)c(C)c2c1	61%	-17%	2%	1	21%	1
Cc1ccc(S(=O)(=O)NCC23C=CC(O2)C2C(=O)N(c4ccccc4)C(=O)C23)cc1 (centres undefined)	u	8%	u	3	u	-5
NC(=O)c1ccc(NC(=S)NCc2ccco2)cc1	50µM*	1%	-18%	x	14%	5
COc1cccc(CNC(=O)C2CCN(S(=O)(=O)c3cn(C)cn3)CC2)c1	14%[59 µM]	-5%	-5%	x	11%	x
Nc1ccn(-c2ccc(Cl)cc2)c(=O)c1	0%	5%	-9%	-2	6%	5
Cc1ccc(NC(=O)C2CC(=O)N(c3ccc4c(c3)OCCO4)C2)nc1 (centres undefined)	-38%	-38%	-10%	1	11%	-7

Screening results deposited in PubChem BioAssay by National Center for Advancing Translational Sciences (NCATS).
